The test relates to HL-1. The test is described as follows: cardiomyocyte survival under oxidative or metabolic stress – cell-based, panel, H9c2 and HL-1, ATP luminescence, set 2, SAR follow-up (AID 651871).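 Also: cells exposed to stressor for 2 h before ATP readout; reference of the scale not given here.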 The conditions noted are these: H9c2/HL-1 cardiomyocytes, 2-deoxyglucose stress, with 2-deoxyglucose, run 2, at 19.8 µM (top of the series).

Take `COc1ccc2c(c1OC)C(=O)N1c3ccccc3C(=O)N(Cc3cccc(Cl)c3Cl)C21` (stereo unspecified): the activity (protection/inhibition) was 23.7%.
